Hits are enriched below; roughly 10% of the tested compounds scored in any of these assays.
MCF10A rerep: A quantitative high throughput screen for small molecules that induce DNA re-replication in MCF 10a normal breast cells; AID 624296, 2012; Potency, µM (titrated, usually from 46.1 µM), without a hit: at the highest dose activity, positive = re-replication, hits mostly activators; MCF 10A DNA re-replication, Hoechst nuclear intensity, 48 h; hit rate 2.9% among 350,000; note: % of control where 0% means no effect; nearly all actives have a fitted effect of over 50% in size
Gal4-VP16 FLuc: VP16 counterscreen qHTS for inhibitors of ROR gamma transcriptional activity | hit rate 3.5% among 310,000 | Drosophila S2 Gal4-VP16 UAS-luciferase, luminescence, 20 h | AID 2546, 2010 | Potency, µM (top dose mostly 53.6 µM), for inactives: top-dose activity, negative = inhibition, most hits filed as inhibitors;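 note: Gal4-VP16 expression switched on by copper sulfate through the metallothionein promoter; % is set by controls: 0 for no effect and ±100 for the full control effect; nearly all actives have a fitted effect of over 50% in size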
SW480 rereplic: A quantitative high throughput screen for small molecules that induce DNA re-replication in SW480 colon adenocarcinoma cells; SW480 DNA re-replication, Hoechst DNA content imaging, 48 h; Potency, µM (series often up to 46.1 µM), inactives show at the highest dose re-replication activation, usual class: activators; hit rate 1.8% among 340,000; note: % of control where 0% means no effect; nearly all actives have a fitted effect of over 55% in size
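Treated cells incubate 48 hr (37 C, 5% CO2), are stained 40 min with Hoechst, and nuclear fluorescence is enumerated; a rise in nuclei with high DNA signal marks re-replication.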
ELG1 DNA repair: qHTS screen for small molecules that inhibit ELG1-dependent DNA repair in human embryonic kidney (HEK293T) cells expressing luciferase-tagged ELG1 | HEK293T ELG1-luciferase reporter, luminescence, 16 h; DNA damage induced by 5-fluorouridine | Potency, µM (series often up to 46.1 µM), inactives show at the top dose activity change, negative = inhibition, actives largely listed as inhibitors | hit rate 2.3% among 330,000 | AID 504467, 2011; note: % is set by controls: 0 for no effect and ±100 for the full control effect; nearly all actives have a fitted effect of over 55% in size
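Overnight (16 hr) co-exposure of 2,000 cells/well to 5-fluorouridine and compound at 37 °C preceded detection. Luciferase was quantified via ONE-Glo luminescence; loss of signal denotes inhibition.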
RORgamma inh: qHTS for inhibitors of ROR gamma transcriptional activity; Nuclear receptor ROR-gamma (Mus musculus), P51450; Drosophila S2 Gal4-RORgamma UAS-luciferase reporter, 20 h; Potency, µM (highest dose often 53.6 µM), for inactives: at the top dose activity change, negative = inhibition, most hits filed as inhibitors; hit rate 5.4% among 310,000; AID 2551, 2010; note: % is set by controls: 0 for no effect and ±100 for the full control effect; nearly all actives have a fitted effect of over 60% in size
Target sequence (P51450 whole entry, looked up, the tested form may be a part): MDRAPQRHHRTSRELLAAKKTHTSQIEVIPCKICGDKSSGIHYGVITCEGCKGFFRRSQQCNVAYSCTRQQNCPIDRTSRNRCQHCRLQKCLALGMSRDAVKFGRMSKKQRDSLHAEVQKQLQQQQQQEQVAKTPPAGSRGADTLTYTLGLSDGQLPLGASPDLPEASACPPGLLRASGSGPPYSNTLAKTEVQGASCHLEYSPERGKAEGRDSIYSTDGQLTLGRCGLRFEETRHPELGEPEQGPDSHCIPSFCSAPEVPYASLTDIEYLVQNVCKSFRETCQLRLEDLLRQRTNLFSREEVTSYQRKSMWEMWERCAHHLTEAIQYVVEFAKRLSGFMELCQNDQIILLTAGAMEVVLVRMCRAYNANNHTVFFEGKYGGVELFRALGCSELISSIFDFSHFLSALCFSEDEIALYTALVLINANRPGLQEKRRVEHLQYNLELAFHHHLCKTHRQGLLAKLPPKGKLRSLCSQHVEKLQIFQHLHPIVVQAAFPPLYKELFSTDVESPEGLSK
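Schneider cells (Drosophila), stable Gal4 DBD–ROR gamma + UAS-luc; 1 hr cmpd preincubation; Cu2+ induction 700 uM final; 20 hr ambient; luminescence.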
* = called active by the depositor; ? = inconclusive; . = not tested or not shown; ! = a repeat was not active; [ ] = remark or other dose. Calls come from the whole dose curve; as a rule, active = well fitted curve in the direction sought with a large enough effect; inconclusive = small, poorly fitted or top-dose-only effect, or another doubt; inactive = no such curve, though single readings can be large; an effect the other way counts as inactive or inconclusive. Potency is the fitted concentration of half-maximal effect.

SMILES	MCF10A rerep	Gal4-VP16 FLuc	SW480 rereplic	ELG1 DNA repair	RORgamma inh
COc1ccc(Cc2nccc3cc(OC)c(OC)cc23)cc1OC	?	28µM*!	?	-12%	?
COc1ccc(C(=O)O/N=C(/C(N)=O)P(=O)(OC(C)C)OC(C)C)cc1	-2%	7.9µM*	70%	3%	16µM*
NC1CCC(CC2CCC(N)CC2)CC1 (configuration not stated)	.	0%	.	.	-4%
COC(=O)C1CN(C#N)N(c2ccc(Cl)cc2)C12c1ccccc1-c1ccccc12 (configuration not stated)	7.1µM*	0.79µM*	3.3µM*	5.8µM*	0.56µM*
Cc1cc(S(=O)(=O)NCC(C)C)ccc1OCC(=O)N1CCN(Cc2ccccc2)CC1	8%	-21%	?	?	21%
CNc1ccc2nc3ccccc3[n+](C)c2c1	1%	-16%	?	1.6µM*	-41%
CCOC(=O)C(O)(c1ccc(NC(=O)c2ccc(Cl)c(Cl)c2)cc1)C(F)(F)F (configuration not stated)	?	-11%	?	-21%	42%
CC/C(=N\NC(=S)Nc1ccccc1)c1c(O)[nH]c(=O)[nH]c1=O	-7%	?	-4%	0%	5.6µM*
CN(c1ccc(OCC(=O)N2CCN(C/C=C/c3ccccc3)CC2)cc1)S(=O)(=O)c1cccs1	?	-13%	?	13µM*	?
O=C(Nc1ccccc1)c1cccn(Cc2ccccc2)c1=O	18%	-25%	-136%	0%	19%
CCOC(=O)c1cnc(SCc2ccc(Cl)c(Cl)c2)nc1N1CC1	13µM*	.	4.1µM*	.	.
COc1cc2c(cc1O)C(CCc1ccc(Cl)cc1)N(C)CC2 (configuration not stated)	.	-1%	.	.	-1%
COc1ccc(OCc2n[nH]c(=S)n2Cc2ccco2)cc1	28%	?	0%	5%	5.6µM*
Cn1c(O)c(/C=N/NC(=O)c2ccncc2)c(=O)[nH]c1=S	0%	-1%	?	-4%	-3%
CCCCCCCn1c(=O)c(C(=O)Nc2cnccn2)c(O)c2ccccc21	3.7µM*	2%	?	?	-23%
Oc1ccc2c3c1O[C@H]1c4c(c5ccccc5n4Cc4ccccc4)C[C@]4(O)[C@H](C2)N(CC2CC2)CC[C@@]314	.	-28%	.	.	?
CC1CN(c2ccc([N+](=O)[O-])c3cccnc23)CC(C)N1 (configuration not stated)	0%	-4%	-7%	-17%	2%
CCCCN1CCC(O)(c2ccccc2)C(C(=O)c2ccccc2)C1 (configuration not stated)	?	?	?	-7%	?
Oc1ccc2[nH]cc(CCCCN3CC=C(c4ccccc4)CC3)c2c1	-2%	16%	1%	.	19%
COc1ccc(NC(=O)c2cn(CCC#N)nc2-c2cccc([N+](=O)[O-])c2)cc1	-1%	-1%	-7%	-13%	-12%
CCCCC(=O)N/N=C/c1c(O)n(CCc2ccccc2)c(=O)[nH]c1=O	5%	-10%	?	?	10µM*
CCN1CCN(CC(c2ccccc2)c2ccccc2)CC1	?	-6%	-33%	-3%	20µM*
CCC(=O)N1N=C(c2c(O)n(C)c(=O)n(C)c2=O)CC1c1ccccc1 (configuration not stated)	12%	-10%	?	?	11µM*
CCCNC(=O)N1[C@H]2CC[C@@H]1C(C(=O)OC)=C(c1cc3ccccc3s1)C2	-9%	.	9%	.	.
CCCCC[C@@H](/C=C/C=C\CCCCCCCCCC(=O)O)OO	.	0%	.	.	0%
O=[N+]([O-])c1ccc(N2CCCC2)c2ncccc12	-3%	-7%[10 µM]	-10%	13%	-2%
C[C@H](CO)N1C[C@H](C)[C@@H](CN(C)C(=O)NC2CCCCC2)Oc2c(NC(=O)Nc3ccc4c(c3)OCO4)cccc2C1=O	-1%	.	-1%	15µM*	.
CC1OC(O[C@H]2C[C@@H](O)[C@]3(CO)[C@@H]4C(CC[C@]3(O)C2)[C@@]2(O)CC[C@H](C3=CC(=O)OC3)[C@@]2(C)C[C@H]4O)C(O)C(O)C1O (some centres not stated)	2%	1%	4%	.	18%[10 µM]
CCC(C)C(=O)OC1C[C@@]2(C)C(c3ccoc3)OC(=O)CC23OC2(C)OC34C(OC(=O)C(C)C)[C@]3(O)C(OC(=O)C5(C)OC5C)[C@]5(C)CC3(O)[C@](C)(C5CC(=O)OC)C14O2 (some centres not stated)	.	-20%	.	.	29%

Screening results (PubChem BioAssay)
